ChEMBL document CHEMBL4513216, “Probing the Open Global Health Chemical Diversity Library for Multistage-Active Starting Points for Next-Generation Antimalarials” (ACS Infect Dis, 2020)
The whole screen tested about 65,000 compounds, of which about 2,100 (3.2%) showed an effect of 50% or more. The median lay at about -52%. Shown is part of a subset that was picked to be rich in strong results.

test system: Plasmodium falciparum; assay: Screen against P. falciparum Asexual Blood Stage (ABS), at 5uM; type: functional, Dd2; conditions: tested at 5 uM

Compound	INHIBITION [%]
Cc1cc(-c2cnc(N3CCNC(=O)C3)nc2-c2ccncc2)on1	-43.2
O=C(c1ccccc1)N1CCN(CC(O)c2ccc(F)cc2)CC1 (centres undefined)	-120
COc1ccc2c(c1)C(=O)NC1(CC2)CCN(Cc2ccccn2)C1 (centres undefined)	-30.5
CCS(=O)(=O)N1CCc2c(COCc3ccncc3)cncc2C1	-181
c1ncn(Cc2ccc(CNCc3ccc4c(c3)OCCO4)cc2)n1	0.0598
CCc1nc(C)sc1CNC1CCN(Cc2ccccc2)C1 (centres undefined)	-2.57
COCCOCC(=O)NC1CCN(c2ccccn2)CC1	-16.8
COc1ccc(C2CCCN2C(=O)NCCCn2ccnc2)cc1 (centres undefined)	61.9
COc1cc(OC)cc(-c2cccc3c2OC(CN)C3)c1 (centres undefined)	68.3
Cc1ccccc1SCC(=O)NS(=O)(=O)c1ccc2c(c1)OCCO2	-14.4
CCCc1nc(CNCC2CCCN2c2cccnn2)cs1 (centres undefined)	37.5
Cc1nccc(-c2cccc(NCC(=O)N3CCCC(C)C3)c2)n1 (centres undefined)	-103
Nc1ncccc1C(=O)NCc1cccc(Cl)c1	-96.4
CN(C)c1cc(C(=O)N2CCCCCC2)ccn1	-8.55
O=C(O)CNc1cc(-c2nccnc2N2CCCC2)c2cc[nH]c2n1	-6.02
CC(C)(C(=O)NCC(N)=O)c1ccccc1F	-60.2
Cc1cc(-c2cnc(N3CCCC(C)C3)nc2C(C)C)on1 (centres undefined)	-127
Cc1ccsc1CN(CCN(C)C)C(=O)c1ccccc1C#N	60.9
Cc1ccc(N2CC[C@H]3CO[C@H](CN(C)Cc4ccco4)[C@H]3C2)nn1	-35.9
COCCN(Cc1cnn(C)c1)C(=O)C1CCCN(C2CCOCC2)C1 (centres undefined)	-15.9
CNS(=O)(=O)c1cccc(C(C)NCc2ccc(F)c(F)c2)c1 (centres undefined)	11.1
Cc1cc2c(N3CCC(N(C)Cc4nccs4)CC3)ncnc2s1	-19.4
CC(C)c1nnc2ccc(N3CCC(C(=O)Nc4nccs4)CC3)nn12	66.9
O=C(c1cc(C2CC2)on1)N1CCCC(n2cncn2)C1 (centres undefined)	-34.5
OC1CCN(Cc2cc3c(cc2Br)OCCO3)CC1	-16.3
O=C(NCc1ccco1)c1cc(N2CC[C@@H](O)C2)ccn1	-217

Compound	INHIBITION [%]
O=C(NCC1CC1)[C@@H]1CCO[C@@H]2CCN(Cc3ccsc3)C[C@H]21	50.9
CC(C)N(C)[C@@H]1CCN(S(C)(=O)=O)[C@H]1Cc1ccccc1	54.9
CCN1CCCC(NC(=O)c2ccc(C)[nH]c2=O)C1 (centres undefined)	-166
COCCN(CC1CCCN(C2Cc3ccccc3C2)C1)C(=O)CSC (centres undefined)	1.3
c1ccc(-n2nnnc2CNCC2CCCN2c2cccnn2)cc1 (centres undefined)	-59.9
CN(C)c1ccccc1CN1CCCC(N2CCCC2=O)C1 (centres undefined)	-44.5
COc1ccc2c(c1)OCC(CNc1cc(N)nc(SC)n1)C2 (centres undefined)	-50.7
Cc1ccc2cccc(S(=O)(=O)N(C)CC3CCN(C)C3)c2n1 (centres undefined)	37.8
O=C(Cn1ccnc1)N1C[C@@H]2CC[C@H](Oc3ccc(Cl)cc3)[C@@H]2C1	-41.4
COCC(NC(=O)c1cn(-c2cccc(Cl)c2F)nn1)C1CC1 (centres undefined)	-24.2
Cc1nnc(NCC2(c3ccccc3)CCC2)c(C#N)c1C	-32.2
OCCN(CCO)Cc1ccc(Br)c2cccnc12	-26.05
O=C(NC1CCC1)C1=NOC2(CCN(Cc3ccc(F)cc3)C2)C1 (centres undefined)	-11.6
CN1CCN(C(CNC(=O)CCn2cccn2)c2cccs2)CC1 (centres undefined)	-29.5
O[C@@H]1CC(CNCC2CC2)(COc2cccnc2)C[C@@H]1O (some centres undefined)	-24.8
CC(C)Nc1nc2c(cc1C(=O)NCC1CC1)CCN(CC1CC1)CC2	-7.32
COc1cccc(C(=O)N2CCc3nc(C4CCCN4)ncc3C2)c1 (centres undefined)	4.58
COc1cc(N2CCCC(CO)(Cc3ccccc3F)C2)ncn1 (centres undefined)	-43.6
CN(C)CC1CSCCCN1S(=O)(=O)Cc1ccc(C(F)(F)F)cc1 (centres undefined)	10.1
COc1ccccc1-c1ncc(CN2C[C@@H](N(C)C)[C@H](C(C)C)C2)s1	54.7
CC(=O)c1cc(CN2CCCCC2c2nc3cc(F)ccc3[nH]2)cs1 (centres undefined)	12.3
Clc1cc(Cl)cc(OCCN2CCC(n3cncn3)CC2)c1	33.8
Cc1cc(CN2C[C@@H](C)[C@@]3(CCN(CC(=O)N(C)C)C3=O)C2)oc1C	-100
Cc1nc(CN2CCCC(N(C)CC3CCCC3)C2)no1 (centres undefined)	-42.4
CCOC(=O)C1CCN(C(=O)c2cnn(-c3ccccc3F)c2N)CC1	-221
CCN(CC)C(=O)c1ccn(COc2cccc(Cl)c2Cl)n1	-133

Compound	INHIBITION [%]
Cc1noc(CN2CCOC(CN(C)C)C2)n1 (centres undefined)	-84.3
CC(C)N(C)Cc1cn2c(n1)CN(C(=O)Cc1ccccc1)CC2	-63.5
Cc1nccn1CCC1CCCCN1Cc1ccc(O)cc1Cl (centres undefined)	24.6
CC(C)(C)C1CCC(NCCN2CCOCC2)CC1 (centres undefined)	56.3
CN(C)CCN(Cc1ccc(Cl)cc1)C(=O)c1ccncc1	53.1
Cc1cnccc1NCCNC1CCSCC1	-40.9
Cc1cccc(C(=O)N2CC[C@]3(C[C@H](OCc4ccccn4)CO3)C2)c1	-121
CCOCC1CN(C2CCCC2)Cc2cnn(CC3CCOCC3)c21 (centres undefined)	-1.53
Cc1ccc(C(=O)N2CCCN(Cc3cccs3)CC2)n1C	55.6
CCc1[nH]c2c(CNc3cnccn3)cc(F)cc2c1C	-64.1
COCCN1CCN(C(=O)NC2CC2)Cc2ccc(C)nc21	-51.3
COc1ccc2[nH]nc(CN3CCC(C(C)N(C)C)CC3)c2c1 (centres undefined)	64.4
CCC[C@H]1CN(S(=O)(=O)c2cc(C)ccc2C)C[C@@H]1N	68.6
Cc1cc(N2CCC(c3ncc[nH]3)CC2)c2ccccc2n1	62.6
Cc1nc(C)n(CC2CCCN(CC(=O)Nc3cc(C)on3)C2)n1 (centres undefined)	3.79
CC(C)CN1CCC(NC(=O)c2ccc(F)cc2F)CC1	-150
Cc1cc(NC(=O)CN(c2ccccc2)C(C)C)on1	-5.31
CCn1c(C2CCNCC2)nn(Cc2ccc(C(=O)NC)o2)c1=O	-72.6
COCC(c1cccc(C(F)(F)F)c1)N(C)C(=O)c1ccncc1 (centres undefined)	-196
COc1ccnc(N(C)Cc2csc(C)n2)n1	-49.6
O=C(N1CCCC1)N1CCC[C@]2(C[C@@H](Oc3ncccc3F)CO2)C1	-39
CC(C)[C@H]1CN(C2Cc3ccccc3C2)C[C@@H]1NS(=O)(=O)N(C)C	61.6
O=C1NC(c2cccnc2)=NC12CCN(CCCc1ccccc1)CC2	-84.2
Cc1ccc(CN(CCN(C)C)Cc2nc3ccccc3[nH]2)s1	61.2
Cc1nc2sccn2c1CNC1(c2ccccc2F)CCCC1	-5.97
Cc1cc(CN2CCC(C3CCN(CC(C)C)CC3)C2)[nH]n1 (centres undefined)	-10.5

Compound	INHIBITION [%]
CC(C)Oc1ccc(CNC(=O)NCc2ccncc2)cc1F	-9.03
Cc1ccc2nc(C3CCCN3Cc3csc(C)n3)[nH]c2c1 (centres undefined)	65.7
CCCc1nc2c(c(C)c(C)n2Cc2ccccn2)c(N)c1CC	59.4
Cc1ccc(N2CCC3(CN(Cc4ccncc4)CCC3(F)F)C2)nn1 (centres undefined)	-5.89
Cc1cccc(CN2CCC3(CCCN(C(=O)N(C)C)C3)C2=O)n1 (centres undefined)	-86.4
CCC1=NC2(CCC(C(=O)Nc3ccc(C)nc3)CC2)C(=O)N1C (centres undefined)	-28.2
Cn1cc(CNCCc2cccnc2)c(-c2cccnc2)n1	-35.7
O=C(c1cnccn1)N1CCC2(CC1)CCN(Cc1ccccn1)C2=O	-85.2
Clc1ccc(N2CCC(C3CCN(Cc4cccnc4)CC3)C2)nc1 (centres undefined)	12.7
N#Cc1cccnc1OC1CCN(S(=O)(=O)c2c(F)cccc2F)CC1	-88.3
CCNC(=O)C1CCN(c2cc(-c3ccccc3)nc3ccnn23)C1 (centres undefined)	-26.4
Cc1cc(C)c2cc(CNCc3ccc(C)o3)c3nn(C)c(=O)n3c2c1	63.9
COc1ccc(CN2CCC(O)(CN3CCCCC3)C2)c(C)c1 (centres undefined)	67.6
O=C(O)c1nnn(-c2cccc(C(F)(F)F)c2)c1-c1ccncc1	-16.4
COc1cc2c(cc1CNCc1cccnc1-n1cccn1)OC(C)C2 (centres undefined)	20.8
CC(C)c1cc(C(=O)N2CCCC(Cn3cc(CO)nn3)C2)on1 (centres undefined)	-137
CN(C)CCN1CCN(Cc2cccc(C#N)c2)Cc2cccnc21	65.1
CC(=O)N(Cc1ncc(C)o1)C1CCN(Cc2nccn2C)C1 (centres undefined)	-133
CC(C)c1cc(NC(=O)CNC2CCc3ncnn3C2)on1 (centres undefined)	-54
COc1ccccc1OCC(=O)NS(=O)(=O)c1ccc(Br)s1	-26.8
Cn1cnc2c1CCN(Cc1csc(-c3ccccc3)n1)C2	-10.7
CCOCCNc1nc(-c2ccncc2)nc2c1CCNCC2	-46.1
CC(C)(C(=O)NCC1CCN(Cc2ccccn2)C1)c1ccccc1 (centres undefined)	40.4
Cc1ccc(N(CCC#N)C(=O)CN2CCCC2c2cccs2)cc1 (centres undefined)	13.3
Cc1nnc2n1CCN(Cc1ncc(-c3ccc(F)cc3)o1)C2	8.55
Cc1nn(C)c2nc(N(Cc3cnn(C)c3)C3CCCCC3)sc12	60
